This passage reports max response results from PubChem BioAssay AID2314 (National Center for Advancing Translational Sciences (NCATS), 2010).

Among all 300,000 compounds or so, about 37,000 (12%) were called active. This is one part of a sample in which actives are shown more often than they occur. A number with no mark means an inactive call. Rule as the data show it: active = max response mostly above about 13% (no sharp cut-off); inactive = mostly below about 14%.

This assay in a line: Cycloheximide Counterscreen for Small Molecule Inhibitors of Shiga Toxin. Also: read at 38.3 µM for the half of the compounds with a filed dose; 0% is about no effect. To be noted: cell reporter, cycloheximide protein synthesis inhibition counterscreen; hits give high values. Background: A counterscreen serves to expose hits that act by an unwanted route or on another target.
`CN=C1S/C(=C\c2c(OC)cc(OC)cc2OC)C(=O)N1C`: the max response was -4.61%.

Turning to `O=C(CSc1nc(C2CC2)nc2ccccc12)Nc1cccc(O)c1`, the max response is -1.26%.

For the compound `CC(C)n1c(O)c(N=Nc2ccccn2)c2ccccc21`, the max response was 4.74%.

Regarding `NC(=O)c1ccc(Nc2ccc3c(c2)CCC3)c([N+](=O)[O-])c1`, the max response is -2.88%.

Regarding `CCCc1cc(C(=O)N2CCCC(CO)(CCCc3ccccc3)C2)n(C)n1` (configuration not stated), the max response is 9.31%.

As to `O=C(O)C1CCCN1S(=O)(=O)c1ccc(Br)cc1` (configuration not stated), the max response is -3.32%.

For `CCOc1ccccc1/C=N/Nc1nc2ccccc2o1`, the max response was 11.2% (active).

As for `Cn1c(-c2ccc(F)cc2)cnc1SCC(=O)NNC(=O)Cc1ccccc1`, the max response was -0.376%.

Regarding `Cc1cc(=O)[nH]c(SCC(=O)N2c3ccccc3CC2C)n1` (configuration not stated), the max response was 1.01%.

Consider `CN(C(=O)CSc1nc(C2CC2)nc2ccccc12)c1nc(-c2ccccc2)cs1`, for which the max response was 4.58%.

On to `O=C(N/N=C1\CCSC1)c1cc(Cl)ccc1O`, for which the max response is 18.7% (active).

`CN(CC(=O)NC1CCCCC1)S(=O)(=O)c1ccc(Br)s1`: the max response is 6.95%.

Turning to `Cc1cc(C(=O)COC(=O)CNC(=O)c2ccc(F)cc2)c(C)n1Cc1ccco1`, the max response is 106% (active).

For `Cc1cc(Br)ccc1NC(=O)c1cnc(N2CCN(c3ccccn3)CC2)c2ccccc12`, the max response is -4.22%.

Take `CC(NC(=O)c1cc(=O)[nH]c2ccccc12)c1ccc(F)cc1F` (configuration not stated): the max response is -4.29%.

Take `C=Cc1ccc(C(=O)N2CCCC(CCC(=O)N3CCN(c4ccccn4)CC3)C2)cc1` (configuration not stated): the max response was -3.56%.

As to `COC(=O)c1cc(NS(=O)(=O)c2ccc3c(c2)c(=O)n(C)c(=O)n3C)cc(C(=O)OC)c1`, the max response was -10.6%.

For `COc1ccc(CNC(=O)CN(Cc2ccccc2Cl)C(=O)c2csnn2)cc1`, the max response is -2.08%.

For `C/C(=N\NC(=O)c1cc(-c2ccc(O)cc2)nc2ccccc12)c1cccnc1`, the max response was 17%.

For `O=C(Nc1ccccc1)c1ccco1`, the max response is 18.8% (active).

On to `COc1cccc(C(=O)Nc2nc3ccc(S(C)(=O)=O)cc3s2)c1`, for which the max response was 33.2% (active).

On to `Cc1cccc(NC(=S)NCCc2ccc(Cl)cc2)c1C`, for which the max response is 17.3% (active).

With `CCOc1ccc(NS(=O)(=O)c2cc(C)c(C)cc2C)cc1`, the max response was 0.868%.

As for `Cc1ccc(C2NC(C(=O)O)CS2)cc1` (configuration not stated), the max response was 1.34%.

For `CCc1ccc(NC(=O)Cn2nnc(C(=O)NCc3ccc4c(c3)OCO4)c2N)cc1`, the max response is -3.61%.

For `CCOC(=O)C(Cc1ccc(N)cc1)N1C(=O)c2ccccc2C1=O` (configuration not stated), the max response was 15%.

Take `CN1CCN(C(=O)c2ccccc2NC(=O)COc2ccccc2Cl)CC1`: the max response is 16.7%.

As for `N/C(=N\OC(=O)c1ccc([N+](=O)[O-])cc1)c1ccccn1`, the max response was 42.7% (active).

Consider `O=C(/C(=C/c1cccc(Cl)c1)c1nc2ccccc2[nH]1)c1ccccc1`, for which the max response is 46.6% (active).

As to `COc1ccc(NC(=O)ON=C2c3ccccc3-c3ccccc32)cc1`, the max response was 36.1% (active).

With `CN1CCN(Cc2nc3cc(NC(=O)COc4ccc([N+](=O)[O-])cc4)ccc3n2C)CC1`, the max response was -3.77%.

As for `O=C(NCCc1ccccn1)c1ccc(COc2ccccc2)o1`, the max response was 28.1% (active).

Regarding `CSCC[C@H](NC(=O)N1CCn2c1nc1ccccc12)C(=O)NCc1ccc2c(c1)OCO2`, the max response is 0.519%.

`CCOc1ccc(NC(=O)c2ccccc2NS(C)(=O)=O)cc1`: the max response was 15.1% (active).

Consider `CCC(C(=O)NC1CCCC1)N(C(=O)Cn1nnc(-c2ccc(C)o2)n1)c1ccc(OC)c(OC)c1` (configuration not stated), for which the max response was -5.67%.

Take `Cc1cccc(NC(=O)CSc2nnc(-c3ccco3)o2)c1`: the max response is 5.5%.

`CCc1ccc(S(=O)(=O)Nc2cc3c(cc2N2CCCCC2)n(C)c(=O)c(=O)n3C)cc1`: the max response is 3.05%.

Regarding `CCCCCCC(O)(CCN1CCCCC1)c1ccccc1` (configuration not stated), the max response is -3.74%.

As for `Cc1c(Cl)c([N+](=O)[O-])nn1CCCC(=O)NC(C)c1ccccc1` (configuration not stated), the max response was 0.248%.

Take `CS(=O)(=O)N(CC(=O)N1CCOCC1)c1cccc(Cl)c1Cl`: the max response was 4.45%.

Consider `COc1cccc(/C=C2\Sc3ccc(C(=O)NCC4CCCO4)cc3N(C)C2=O)c1` (configuration not stated), for which the max response is 6.25%.

Regarding `CCOc1cc(NC(=S)NCCCOC)c(OCC)cc1NC(=O)c1ccco1`, the max response was 2.79%.

In the case of `Cc1ccccc1Cn1c2ccccc2c2cnn(CC(=O)NCc3ccco3)c(=O)c21`, the max response was 1.52%.

With `COc1ccc(OC)c(NC(=O)c2cccc(S(=O)(=O)N3CCN(C(C)=O)CC3)c2)c1`, the max response is -2.4%.

As to `O=C(/C=C/c1ccc(F)cc1)Nc1cccc(S(=O)(=O)Nc2cccc(C(F)(F)F)c2)c1`, the max response was -2.37%.

Turning to `O=C(O)c1ccccc1-c1ccccc1C(=O)NCc1cccnc1`, the max response was -0.956%.

In the case of `O=C(CCc1ccc(S(=O)(=O)NC2CCCCC2)cc1)NCc1ccccc1`, the max response was -1.16%.

Take `CCOC(=O)CN(C)S(=O)(=O)c1ccc(-c2cc(C(=O)OC)sc2C(F)(F)F)cc1`: the max response was 4.79%.

Consider `COc1ccc(CNC(=O)C2CC(c3ccc(C(F)(F)F)cc3)=NO2)cc1` (configuration not stated), for which the max response is -0.982%.

`O=C(CSC1=NCCS1)Nc1nc(-c2ccccc2)cs1`: the max response is 35.3% (active).

For the compound `CCC(CC)c1nnc(NC(=O)c2nn(C)c(=O)c3ccccc23)s1`, the max response was -3.83%.

With `Cc1ccc(C(=O)NNC2=Nc3cc([N+](=O)[O-])ccc3OC2)cc1`, the max response was 20.2% (active).

Consider `COc1ccc(CN2C3CCCC2CC(NC(=O)c2cccc(F)c2)C3)cc1` (configuration not stated), for which the max response was -1.01%.

For `CCCCNC(=O)N(O)C1N(/N=C/c2ccc(N(C)C)cc2)C(=S)SC1(C)C` (configuration not stated), the max response was -1.87%.

In the case of `CCOc1cc(C2/C(=C(/O)c3ccc(S(=O)(=O)N4CCCCC4)cc3)C(=O)C(=O)N2CCOC)ccc1O` (configuration not stated), the max response was -6.09%.

Consider `Cc1ccc(NC(=O)Nc2cccc(C(F)(F)F)c2)nc1`, for which the max response was 9.81%.

`COc1ccc(Cc2nc(-c3ccccn3)no2)cc1OC`: the max response is 33% (active).

For `Brc1ccc(-c2nnc(-c3ccccc3)o2)o1`, the max response is 30.6% (active).

With `CN(c1cccc(NC(=O)c2ccc(CN3CCc4ccccc4C3)cc2)c1)S(C)(=O)=O`, the max response is -1.55%.

With `O=C(OCC(=O)c1c[nH]c2ccccc12)c1cccc(O)c1`, the max response is 72.9% (active).

Regarding `CC(C)NC(=O)CSc1ccccc1C(=O)NCc1ccc2c(c1)OCO2`, the max response was 3.57%.

As for `CCOc1ccc(C)cc1S(=O)(=O)NC1CCCCCC1`, the max response is -2.48%.

For `Cc1ccc(-c2cc(C(=O)NCc3cn(C)nc3C)c3cc(Br)ccc3n2)cc1`, the max response was 13.1% (active).

With `CC(=O)Nc1ccc(S(=O)(=O)NCC(=O)OCc2cc(=O)oc3ccc4ccccc4c23)cc1`, the max response is -2.56%.

On to `Fc1ccc2nc(Nc3nc4c(s3)CCCC4)sc2c1`, for which the max response is 40.4% (active).

With `COc1cc(C(=S)N2CCOCC2)cc(OC)c1OC(=O)c1cc([N+](=O)[O-])c(C)c([N+](=O)[O-])c1`, the max response is -3.02%.

`Cc1cc(C)cc(NC(=O)CN2C(=O)c3ccccc3C2=O)c1`: the max response is -2.91%.

As to `CCN1C(=O)/C(=C2\SC(N3CCCCC3)=NC2=O)c2ccccc21`, the max response is 18.4% (active).

Turning to `COC(=O)[C@]1(S(=O)(=O)c2ccccc2)C[C@@H]2ON=C(c3ccc(OC)cc3)[C@@H]2C1`, the max response was 12.7%.

As to `COc1cc(NC(=O)CN2C(=O)NC(C)(c3ccc(OC(F)F)cc3)C2=O)cc(OC)c1OC` (configuration not stated), the max response was -2.19%.

As to `CCCc1nc(NCc2ccc3c(c2)OCO3)c2nnn(Cc3ccccc3Cl)c2n1`, the max response was -2.15%.

Turning to `Cc1ccccc1NC(=O)C1CCCN(C(=O)NCc2ccccc2)C1` (configuration not stated), the max response was -2.13%.

For `COc1ccc(C(=O)Nc2ccc(C(=O)NCC3CCCO3)cc2)c(OC)c1OC` (configuration not stated), the max response is -0.955%.

Regarding `O=C(CN(c1cc(C(F)(F)F)ccc1Cl)S(=O)(=O)c1ccccc1)NCc1cccnc1`, the max response was -4.73%.

As for `NS(=O)(=O)c1ccc(-c2ccc(/C=C3\SC(=O)NC3=O)o2)cc1`, the max response is -2.44%.

For `Cn1c(S(=O)(=O)O)nc2ccccc21`, the max response was -1.42%.

Consider `CCOC(=O)c1ccccc1N1C(=O)C2Sc3[nH]c(=O)sc3C(/C=C/c3ccccc3)C2C1=O` (configuration not stated), for which the max response was -1.12%.

With `Cc1c(CCO)sc[n+]1CC(=O)OC12CC3CC(CC(C3)C1)C2`, the max response is -2.92%.

Take `CC1CCN(CCC(=O)Nc2ccccc2)CC1`: the max response was 1.18%.

As to `COc1ccc(-c2cc(C(=O)n3cnc4ccccc43)c3ccccc3n2)cc1`, the max response was 16.1%.

Turning to `COc1ccc(CCNC(=O)c2nnc(CS(=O)(=O)c3ccccc3)o2)cc1OC`, the max response was -0.612%.

Consider `Nc1nc(SCC(=O)Nc2cc(C(F)(F)F)ccc2Cl)[nH]c(=O)c1NC(=O)c1ccco1`, for which the max response was -2.16%.

For the compound `CCc1ccc(NC(=O)CC2C(=O)NCCN2C(=S)Nc2ccccc2)cc1` (configuration not stated), the max response was 5.14%.

Turning to `CCc1cc2c(NC(Cc3ccccc3)C(=O)O)ncnc2s1` (configuration not stated), the max response was 1.45%.

Regarding `Cc1cc(C(=O)OCC(=O)Nc2nnc(C(C)C)s2)c2ccccc2n1`, the max response is -2.56%.

Consider `CCN1CCN(C2CCCCC2NS(=O)(=O)c2ccc(Cl)cc2)CC1` (configuration not stated), for which the max response was -3.25%.

`O=C(O)CCC(=O)O`: the max response is 7.04%.

Consider `CCCCC(C(=O)OCC(=O)c1ccc(OC)cc1)N1C(=O)c2ccccc2C1=O` (configuration not stated), for which the max response is 1.39%.

For the compound `Cc1cccc(C(=O)N2CCc3c([nH]c4ccccc34)C2CC(C)C)n1` (configuration not stated), the max response was 26.8% (active).

On to `C=C1O[C@@](CO)(n2cnc3c(N)ncnc32)[C@H](O)[C@@H]1O`, for which the max response is 1.03%.

On to `CN1C(=O)c2cccc3c(N)ccc(c23)C1=O`, for which the max response was -4.64%.

For `COCc1nnc(NC(=O)c2ccc3c(c2)OCO3)s1`, the max response was 45.3% (active).

Consider `CCc1ccc(C(=O)NC(=S)Nc2ccccc2N2CCOCC2)cc1`, for which the max response was 12.1%.

As to `COCCNC(=O)c1ccccc1-c1nc(-c2ccccc2Cl)no1`, the max response was 28.8%.

On to `Oc1ccccc1CNc1ncc(Br)cc1Br`, for which the max response was 19.8% (active).

On to `O=C(Cn1cc(/C=N/NC(=O)c2cccc(C(F)(F)F)c2)c2ccccc21)Nc1ccc(F)cc1`, for which the max response is 2.04%.

`COCCN(Cc1cc2cc3c(cc2nc1Cl)OCO3)C(=O)c1cccc(C)c1`: the max response is 5.64%.

For `COc1cc(/C=N/O)ccc1OCc1ccc([N+](=O)[O-])cc1`, the max response is 88.7% (active).

As for `COc1ccccc1/C=C/C=N/NC(=O)CN1CCN(Cc2ccccc2)CC1`, the max response was -1.49%.

As for `Cc1ccc(C)c(NC(=S)NNC(=O)c2csc(C)c2)c1`, the max response is 10.1%.

Turning to `COc1cccc(NC(=O)COc2cc(C)cc3oc(=O)cc(C)c23)c1`, the max response is -6.8%.

Regarding `Cc1cc(C)cc(N(CC(=O)NC2CCCC2)C(=O)CCC(=O)Nc2nccs2)c1`, the max response was -5.07%.
